Measurements: the supplement of paper PMC11732987, “Enantioselective OTUD7B fragment discovery through chemoproteomics screening and high-throughput optimisation” (Communications Chemistry, 2025)

Tests used:
Experiment in all cases: log2 ratio of Biotin-Ahx-Ub-VS probe labelling (fragment/DMSO); higher = less target engagement (more negative = stronger competition), active = hit call of the paper (q ≤ 0.05, log2 ratio ≤ -1)
Conditions in all cases: compound concentration: 200 uM; treatment time: 3 h
[1] = biological target: T1, ALG13 (UniProt Q9NP73)
T1 sequence (whole entry): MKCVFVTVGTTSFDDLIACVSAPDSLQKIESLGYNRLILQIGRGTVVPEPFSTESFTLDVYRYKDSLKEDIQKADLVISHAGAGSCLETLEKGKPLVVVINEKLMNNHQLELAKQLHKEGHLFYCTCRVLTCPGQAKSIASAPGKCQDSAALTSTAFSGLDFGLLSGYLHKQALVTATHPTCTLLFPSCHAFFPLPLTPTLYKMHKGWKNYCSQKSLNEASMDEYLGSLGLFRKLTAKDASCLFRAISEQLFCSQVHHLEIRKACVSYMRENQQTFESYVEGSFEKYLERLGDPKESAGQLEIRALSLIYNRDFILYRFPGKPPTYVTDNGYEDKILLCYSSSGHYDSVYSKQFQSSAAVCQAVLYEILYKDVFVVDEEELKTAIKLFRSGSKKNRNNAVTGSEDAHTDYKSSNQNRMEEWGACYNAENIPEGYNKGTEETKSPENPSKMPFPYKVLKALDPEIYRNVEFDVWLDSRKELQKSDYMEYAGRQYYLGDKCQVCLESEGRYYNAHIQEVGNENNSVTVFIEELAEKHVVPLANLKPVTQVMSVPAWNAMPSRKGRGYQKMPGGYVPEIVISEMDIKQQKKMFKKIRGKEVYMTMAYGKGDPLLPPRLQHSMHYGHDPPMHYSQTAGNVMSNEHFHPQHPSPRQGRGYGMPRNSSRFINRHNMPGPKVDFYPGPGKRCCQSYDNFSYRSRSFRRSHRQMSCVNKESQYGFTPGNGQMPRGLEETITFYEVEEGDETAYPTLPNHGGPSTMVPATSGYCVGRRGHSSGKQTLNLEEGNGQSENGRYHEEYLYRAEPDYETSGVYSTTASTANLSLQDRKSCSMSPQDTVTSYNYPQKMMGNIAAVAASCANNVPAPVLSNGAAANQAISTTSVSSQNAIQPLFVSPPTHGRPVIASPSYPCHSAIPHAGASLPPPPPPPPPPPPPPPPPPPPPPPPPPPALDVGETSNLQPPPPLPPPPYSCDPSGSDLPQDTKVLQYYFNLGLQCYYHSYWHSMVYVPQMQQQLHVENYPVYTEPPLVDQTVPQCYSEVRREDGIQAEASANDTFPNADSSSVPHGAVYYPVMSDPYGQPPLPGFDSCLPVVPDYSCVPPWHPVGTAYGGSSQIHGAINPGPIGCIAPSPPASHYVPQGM
Procedure, shortened: (§1)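 Lysate from HEK293T cells, 495 µg per sample in Tris/CHAPS/IGEPAL buffer with protease inhibitors, was treated for 3 h in triplicate with fragment at 200 µM or vehicle. Biotin-Ahx-Ub-VS was next added at 0.5 µM final for 1 h. The labelled DUBs were enriched with NeutrAvidin, digested with LysC and trypsin, and run by diaPASEF LC-MS/MS, with values given as average log2 fragment/vehicle ratios by unpaired t-test on global-median-normalised Spectronaut quantities of proteins with ≥2 unique peptides.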

[2] = biological target: ATXN3 (UniProt P54252)
Procedure, shortened: as §1

[3] = biological target: T2, BAP1 (UniProt Q92560)
T2 sequence (whole entry): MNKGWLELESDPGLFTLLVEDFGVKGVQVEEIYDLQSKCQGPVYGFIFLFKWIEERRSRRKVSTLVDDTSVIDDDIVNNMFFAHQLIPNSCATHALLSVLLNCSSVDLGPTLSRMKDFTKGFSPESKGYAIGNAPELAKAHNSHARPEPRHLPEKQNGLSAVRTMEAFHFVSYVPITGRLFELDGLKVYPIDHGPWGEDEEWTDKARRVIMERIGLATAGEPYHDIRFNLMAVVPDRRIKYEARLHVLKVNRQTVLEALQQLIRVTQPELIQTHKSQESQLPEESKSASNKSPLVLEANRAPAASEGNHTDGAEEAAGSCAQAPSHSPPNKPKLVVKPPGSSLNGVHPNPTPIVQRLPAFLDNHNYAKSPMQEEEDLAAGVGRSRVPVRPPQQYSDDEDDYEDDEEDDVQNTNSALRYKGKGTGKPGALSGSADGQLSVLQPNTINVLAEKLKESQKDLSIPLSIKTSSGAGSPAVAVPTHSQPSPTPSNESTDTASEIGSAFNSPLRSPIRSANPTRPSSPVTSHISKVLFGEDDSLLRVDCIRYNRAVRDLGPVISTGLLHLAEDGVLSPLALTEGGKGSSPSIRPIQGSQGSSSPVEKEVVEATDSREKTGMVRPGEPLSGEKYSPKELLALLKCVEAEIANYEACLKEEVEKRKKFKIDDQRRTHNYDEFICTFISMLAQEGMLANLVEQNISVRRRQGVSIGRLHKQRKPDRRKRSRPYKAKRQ
Procedure, shortened: as §1

[4] = biological target: EIF3F (UniProt O00303)
Procedure, shortened: as §1

[5] = biological target: EIF3H (UniProt O15372)
Procedure, shortened: as §1

[6] = biological target: T3, FAM105A (UniProt Q9NUU6)
T3 sequence (whole entry): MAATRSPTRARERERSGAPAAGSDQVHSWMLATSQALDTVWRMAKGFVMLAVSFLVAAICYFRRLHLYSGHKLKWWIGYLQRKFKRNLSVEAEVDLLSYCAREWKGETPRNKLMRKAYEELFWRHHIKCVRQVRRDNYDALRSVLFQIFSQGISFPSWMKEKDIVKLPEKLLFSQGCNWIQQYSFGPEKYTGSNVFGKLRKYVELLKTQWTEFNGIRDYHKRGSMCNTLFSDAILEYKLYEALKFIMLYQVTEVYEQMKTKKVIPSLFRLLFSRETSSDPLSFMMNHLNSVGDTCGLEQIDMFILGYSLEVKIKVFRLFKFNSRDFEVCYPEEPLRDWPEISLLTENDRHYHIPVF
Procedure, shortened: as §1

[7] = biological target: OTUB1 (UniProt Q96FW1)
Procedure, shortened: as §1

[8] = biological target: T4, OTUD4 (UniProt Q01804)
T4 sequence (whole entry): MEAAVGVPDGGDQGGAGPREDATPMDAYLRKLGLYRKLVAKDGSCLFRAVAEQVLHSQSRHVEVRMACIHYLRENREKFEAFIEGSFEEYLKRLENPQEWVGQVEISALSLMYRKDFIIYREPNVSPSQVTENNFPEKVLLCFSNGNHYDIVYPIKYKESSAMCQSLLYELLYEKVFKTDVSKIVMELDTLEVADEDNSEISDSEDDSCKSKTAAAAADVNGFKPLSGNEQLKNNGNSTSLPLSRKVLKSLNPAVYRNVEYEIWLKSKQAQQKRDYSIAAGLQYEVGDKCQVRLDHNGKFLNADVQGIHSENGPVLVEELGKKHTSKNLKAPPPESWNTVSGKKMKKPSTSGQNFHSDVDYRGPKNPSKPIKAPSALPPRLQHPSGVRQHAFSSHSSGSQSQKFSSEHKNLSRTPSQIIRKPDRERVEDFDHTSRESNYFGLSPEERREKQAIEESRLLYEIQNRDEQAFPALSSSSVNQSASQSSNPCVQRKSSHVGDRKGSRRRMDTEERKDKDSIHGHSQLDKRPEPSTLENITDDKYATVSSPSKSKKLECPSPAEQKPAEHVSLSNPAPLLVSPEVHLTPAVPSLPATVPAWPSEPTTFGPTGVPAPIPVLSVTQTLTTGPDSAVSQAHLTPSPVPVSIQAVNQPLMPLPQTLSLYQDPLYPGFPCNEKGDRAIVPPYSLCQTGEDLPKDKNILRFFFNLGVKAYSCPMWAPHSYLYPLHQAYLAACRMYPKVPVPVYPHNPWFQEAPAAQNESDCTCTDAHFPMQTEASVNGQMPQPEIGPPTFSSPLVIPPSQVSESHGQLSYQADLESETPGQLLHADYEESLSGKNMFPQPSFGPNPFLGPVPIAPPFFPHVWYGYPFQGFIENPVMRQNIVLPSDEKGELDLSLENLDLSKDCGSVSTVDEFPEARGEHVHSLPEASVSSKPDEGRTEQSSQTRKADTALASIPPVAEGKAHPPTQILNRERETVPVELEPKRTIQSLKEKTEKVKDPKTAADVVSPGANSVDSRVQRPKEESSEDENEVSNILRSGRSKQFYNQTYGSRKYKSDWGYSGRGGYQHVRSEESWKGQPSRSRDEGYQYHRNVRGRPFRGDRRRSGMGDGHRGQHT
Procedure, shortened: as §1

[9] = biological target: T5, OTUD5 (UniProt Q96G74)
T5 sequence (whole entry): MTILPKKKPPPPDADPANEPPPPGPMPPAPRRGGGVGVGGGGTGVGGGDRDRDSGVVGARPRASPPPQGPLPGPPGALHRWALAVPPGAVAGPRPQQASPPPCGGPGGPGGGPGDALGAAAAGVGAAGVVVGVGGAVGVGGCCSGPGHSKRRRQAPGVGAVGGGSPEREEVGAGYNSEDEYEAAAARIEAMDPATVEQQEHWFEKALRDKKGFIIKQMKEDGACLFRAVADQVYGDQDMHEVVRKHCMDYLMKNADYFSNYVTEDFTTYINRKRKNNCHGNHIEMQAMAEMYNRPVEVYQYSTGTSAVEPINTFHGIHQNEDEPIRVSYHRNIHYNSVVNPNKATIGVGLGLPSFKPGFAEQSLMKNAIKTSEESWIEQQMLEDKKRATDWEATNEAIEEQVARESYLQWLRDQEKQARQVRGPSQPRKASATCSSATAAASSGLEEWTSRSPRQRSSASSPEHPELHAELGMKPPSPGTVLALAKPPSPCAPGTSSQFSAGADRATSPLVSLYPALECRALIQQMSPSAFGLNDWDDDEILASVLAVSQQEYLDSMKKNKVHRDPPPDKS
Procedure, shortened: as §1

Measured: log2 ratio of Biotin-Ahx-Ub-VS probe labelling

Sequence of EIF3F (O00303 whole entry): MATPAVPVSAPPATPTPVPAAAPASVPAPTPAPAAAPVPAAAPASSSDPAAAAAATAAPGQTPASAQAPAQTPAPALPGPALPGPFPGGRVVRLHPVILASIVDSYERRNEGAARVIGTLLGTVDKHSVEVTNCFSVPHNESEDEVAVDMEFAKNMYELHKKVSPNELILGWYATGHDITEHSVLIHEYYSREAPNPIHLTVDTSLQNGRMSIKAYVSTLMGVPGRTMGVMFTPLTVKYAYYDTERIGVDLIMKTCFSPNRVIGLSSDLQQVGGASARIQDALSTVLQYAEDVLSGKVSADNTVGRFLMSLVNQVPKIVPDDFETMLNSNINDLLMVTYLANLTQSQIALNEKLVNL
Sequence of OTUB1 (Q96FW1 whole entry): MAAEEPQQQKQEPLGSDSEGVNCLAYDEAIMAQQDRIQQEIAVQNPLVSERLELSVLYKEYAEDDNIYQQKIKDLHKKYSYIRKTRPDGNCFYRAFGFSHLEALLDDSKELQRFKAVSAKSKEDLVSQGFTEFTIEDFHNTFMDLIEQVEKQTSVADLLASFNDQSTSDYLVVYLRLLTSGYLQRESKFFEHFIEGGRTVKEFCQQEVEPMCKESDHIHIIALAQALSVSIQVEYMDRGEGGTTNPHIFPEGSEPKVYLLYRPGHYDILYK
Sequence of ATXN3 (P54252 whole entry): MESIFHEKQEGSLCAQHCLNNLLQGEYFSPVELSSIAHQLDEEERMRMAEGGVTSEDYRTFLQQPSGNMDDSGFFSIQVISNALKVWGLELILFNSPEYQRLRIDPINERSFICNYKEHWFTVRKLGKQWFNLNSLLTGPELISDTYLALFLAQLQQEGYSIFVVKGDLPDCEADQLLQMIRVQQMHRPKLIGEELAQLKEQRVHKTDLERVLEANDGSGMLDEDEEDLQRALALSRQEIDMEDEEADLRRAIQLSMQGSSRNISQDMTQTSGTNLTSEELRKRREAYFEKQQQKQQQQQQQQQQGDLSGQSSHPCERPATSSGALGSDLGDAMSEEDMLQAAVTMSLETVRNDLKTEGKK
Sequence of EIF3H (O15372 whole entry): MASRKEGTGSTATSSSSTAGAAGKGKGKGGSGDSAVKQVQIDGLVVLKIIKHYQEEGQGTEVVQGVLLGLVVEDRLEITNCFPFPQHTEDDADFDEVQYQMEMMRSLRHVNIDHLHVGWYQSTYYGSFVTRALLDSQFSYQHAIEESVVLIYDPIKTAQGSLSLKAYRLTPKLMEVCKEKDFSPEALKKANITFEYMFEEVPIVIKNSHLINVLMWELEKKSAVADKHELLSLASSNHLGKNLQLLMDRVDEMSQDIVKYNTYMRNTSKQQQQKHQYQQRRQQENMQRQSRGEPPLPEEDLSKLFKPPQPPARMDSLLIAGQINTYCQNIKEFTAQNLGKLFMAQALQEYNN

Cl.O=C(CCl)N1CCn2cncc2C1
inactive: [1] 0.285 | [2] -0.224 | [3] -0.163 | [4] -0.0339 | [5] 0.0971 | [6] -0.433 | [7] -0.000993 | [8] 0.0549 | [9] -0.214
